From PubChem BioAssay
Active and inactive are the calls of the source. Unless noted, the rule behind the calls is not given here.

Experiments:
[1] = compound effects on lung adenocarcinoma cell viability – A549, calcein-AM fluorescence, 48 h, basal, profiling panel (AID 1162); conditions: higher = more signal; note: test concentration not given here
[2] = compound effects on differentiated 3T3-L1 adipocyte viability – cell-based, 3T3-L1 adipocytes, calcein-AM fluorescence, 48 h, basal, profiling panel (AID 1163); conditions: 3T3-L1 adipocytes viability, higher = more signal; note: test concentration not given here
[3] = compound effects on hepatocellular carcinoma cell viability – HepG2, calcein-AM fluorescence, 48 h, basal, profiling panel (AID 1164); conditions: higher = more signal; note: test concentration not given here
[4] = compound effects on multiple myeloma cell viability – MM1S, calcein-AM fluorescence, 48 h, basal, profiling panel (AID 1165); conditions: higher = more signal; note: test concentration not given here
[5] = calcein-AM signal in unstimulated myeloma cells – cell-based, calcein-AM fluorescence, 48 h, PK04 Diversity Set, profiling panel (AID 1166); conditions: RPMI8226 myeloma viability, higher = more signal;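 note: cells grown under basal conditions without added stimulus; test concentration not given here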
[6] = JC-1 mitochondrial signal, unstimulated HepG2 cells – cell-based, JC-1 fluorescence, 24 h, 100 nL compound, profiling panel (AID 1167); conditions: HepG2 mitochondrial potential, higher = more signal; note: test concentration not given here
[7] = JC-1 mitochondrial signal, unstimulated adipocytes – cell-based, JC-1 fluorescence, 3T3-L1 adipocytes, 24 h, 100 nL compound, profiling panel (AID 1168); conditions: JC-1 mitochondrial fluorescence, higher = more signal, called active from +8 up or from −8 down; note: test concentration not given here
[8] = JC-1 mitochondrial signal, unstimulated myeloma cells – cell-based, JC-1 fluorescence, RPMI8226, 24 h, 100 nL compound, profiling panel (AID 1169); conditions: JC-1 mitochondrial potential fluorescence, higher = more signal; note: test concentration not given here
[9] = JC-1 mitochondrial signal, unstimulated MM1S myeloma – cell-based, JC-1 fluorescence, 24 h, 100 nL compound, profiling panel (AID 1170); conditions: MM1S mitochondrial potential, higher = more signal; note: test concentration not given here
[10] = resazurin metabolic signal in A549 cells – cell-based, resazurin fluorescence, 24 h, PK04 Diversity Set, profiling panel (AID 1171); conditions: A549 viability, higher = more signal, called active from +8 up or from −8 down; note: test concentration not given here
[11] = resazurin metabolic signal in HepG2 cells – cell-based, resazurin fluorescence, 24 h, PK04 Diversity Set, profiling panel (AID 1172); conditions: HepG2 viability, higher = more signal; note: test concentration not given here
[12] = budding yeast growth changes without added modifier – OD600, strain BY4716, 24 h, basal condition, primary screen (AID 1173); conditions: S. cerevisiae BY4716 growth, OD600, 24 h; higher = more signal, called active from +8 up or from −8 down
[13] = viability profiling in MM1S myeloma cells – cell-based, resazurin fluorescence, basal, 24 h, PK04 Diversity Set, profiling panel (AID 1174); conditions: higher = more signal, called active from +8 up or from −8 down; note: test concentration not given here
[14] = molecular target: Dihydroorotate dehydrogenase (quinone), mitochondrial (Plasmodium falciparum (isolate 3D7)) (UniProt Q08210); experiment: inhibition of P. falciparum DHODH – biochemical, C-terminal His tag, absorbance 600 nm, primary screen (AID 1175); conditions: PfDHODH enzyme, DCIP absorbance 600 nm; higher = more signal, called active from +8 up or from −8 down;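 note: recombinant parasite enzyme with a five histidine tag at its C terminus; test concentration not given here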
Dihydroorotate dehydrogenase (quinone), mitochondrial (Plasmodium falciparum (isolate 3D7)), sequence (Q08210 whole entry, looked up): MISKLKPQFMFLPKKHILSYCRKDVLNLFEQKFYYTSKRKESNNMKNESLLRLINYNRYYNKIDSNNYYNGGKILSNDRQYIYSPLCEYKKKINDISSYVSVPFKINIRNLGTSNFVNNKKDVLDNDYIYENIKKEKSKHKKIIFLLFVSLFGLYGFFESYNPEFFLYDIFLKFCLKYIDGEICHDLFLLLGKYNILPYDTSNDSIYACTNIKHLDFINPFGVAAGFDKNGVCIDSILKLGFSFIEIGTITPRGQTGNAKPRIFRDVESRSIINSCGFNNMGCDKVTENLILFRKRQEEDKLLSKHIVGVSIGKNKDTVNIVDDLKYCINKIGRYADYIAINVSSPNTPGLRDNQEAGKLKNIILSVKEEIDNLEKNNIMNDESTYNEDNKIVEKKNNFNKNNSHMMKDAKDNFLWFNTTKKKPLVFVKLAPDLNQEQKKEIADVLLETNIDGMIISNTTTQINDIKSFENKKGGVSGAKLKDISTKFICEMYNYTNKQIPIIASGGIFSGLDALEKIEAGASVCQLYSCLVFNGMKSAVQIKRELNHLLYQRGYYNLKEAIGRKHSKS

[15] = inhibition of PAO1 biofilm formation – strain PAO1, LB-PBS medium, absorbance 600 nm, primary screen (AID 1176); note: test concentration not given here; conditions: P. aeruginosa PAO1 growth/biofilm, A600, 12 h; higher = more signal
[16] = growth modulation of vineyard yeast isolate – strain RM11-1a, OD600, basal, 24 h, primary screen (AID 1177);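 note: cultures grown under basal conditions with no added stressor; test concentration not given here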; conditions: S. cerevisiae RM11-1a growth, OD600, 24 h; higher = more signal, called active from +8 up or from −8 down
[17] = growth of efflux-deficient E. coli DRC39 – strain DRC39, OD650, 24 h, E. coli filamentation inducers, primary screen (AID 1178);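 note: growth measured as culture turbidity by optical density at 650 nm; test concentration not given here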; conditions: E. coli DRC39 acrAB, higher = more signal, called active from +8 up or from −8 down
[18] = growth of efflux-deficient E. coli DRC39 – strain DRC39, OD650, 48 h, E. coli filamentation inducers, primary screen (AID 1179);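 note: screen aims at cell division blockers that make cells filament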; conditions: E. coli DRC39 delta-acrAB growth, higher = more signal, called active from +8 up or from −8 down
[19] = viability profiling in RPMI8226 myeloma cells – cell-based, resazurin fluorescence, basal, 24 h, PK04 Diversity Set, profiling panel (AID 1180); conditions: higher = more signal;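 note: RPMI8826 multiple myeloma cell line at 5000 cells per well; test concentration not given here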
[20] = molecular target: E3 ubiquitin-protein ligase XIAP (Homo sapiens) (UniProt P98170); experiment: small molecules binding XIAP protein – biophysical, small-molecule microarray, fluorescence 635 nm, primary screen (AID 1181); conditions: higher = more signal;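 note: score merges 667 nm emission and signal to noise over triplicate slides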
E3 ubiquitin-protein ligase XIAP (Homo sapiens), sequence (P98170 whole entry, looked up): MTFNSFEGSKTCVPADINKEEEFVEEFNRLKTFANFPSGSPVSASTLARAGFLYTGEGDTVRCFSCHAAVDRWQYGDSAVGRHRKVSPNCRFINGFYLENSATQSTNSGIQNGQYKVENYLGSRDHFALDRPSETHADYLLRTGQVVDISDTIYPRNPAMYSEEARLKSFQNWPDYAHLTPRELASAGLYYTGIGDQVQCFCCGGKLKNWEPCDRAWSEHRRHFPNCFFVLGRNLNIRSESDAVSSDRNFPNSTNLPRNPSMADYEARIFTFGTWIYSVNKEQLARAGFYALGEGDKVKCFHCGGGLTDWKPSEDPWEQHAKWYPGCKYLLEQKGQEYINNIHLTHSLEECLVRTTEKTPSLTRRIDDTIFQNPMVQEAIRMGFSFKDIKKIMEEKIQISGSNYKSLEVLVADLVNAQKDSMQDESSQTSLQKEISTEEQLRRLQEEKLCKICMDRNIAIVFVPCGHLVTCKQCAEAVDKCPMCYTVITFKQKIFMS

Structure (SMILES) | z-score [1] | z-score [2] | z-score [3] | z-score [4] | z-score [5] | z-score [6] | z-score [7] | z-score [8] | z-score [9] | z-score [10] | z-score [11] | z-score [12] | z-score [13] | composite z-score [14] | z-score [15] | z-score [16] | z-score [17] | z-score [18] | z-score [19] | composite z-score [20]
CCC[C@@H]1C[C@@]1(CCC)[C@@H](NC(=O)c1cccs1)c1ccc(Cl)cc1 | -0.162 | -0.608 | -0.892 | -2.77 | -4.78 | -0.52 | 0.028 (inactive) | -0.000314 | -0.386 | 4.94 (inactive) | 1.82 | -0.779 (inactive) | 1.19 (inactive) | -0.118 (inactive) | 0.852 (inactive) | 0.235 (inactive) | 0.279 (inactive) | 0.372 (inactive) | 2.95 | -0.193
C=C[C@H](C)[C@H](OC(=O)Nc1ccc(SC)cc1)c1ccc(O)c2ccccc12 | -0.561 | -0.557 | -1.51 | -2.74 | -3.78 | -3.16 | -0.818 (inactive) | -0.939 | -1.51 | -1.12 (inactive) | -1.13 | -18.5 (active) | -3.69 (inactive) | -2.47 (inactive) | 0.802 (inactive) | -3.62 (inactive) | -1.46 (inactive) | -1.6 (inactive) | -2.55 | 0.0528
Cc1ccc(N2C(=O)c3ccccc3[C@](C)(C(=O)NC(C)C)[C@@H]2c2ccc(CO)cc2)nc1 | -0.465 | 0.92 | -1.37 | -1.03 | -1.35 | -0.42 | -0.424 (inactive) | -0.586 | 1.34 | 0.0095 (inactive) | -0.591 | 0.201 (inactive) | 0.761 (inactive) | -3.7 (inactive) | 0.599 (inactive) | -0.243 (inactive) | 0.381 (inactive) | -0.111 (inactive) | 0.818 | -0.272
NC(=O)[C@H]1[C@@H]2C(=O)O[C@@H](c3ccccc3)[C@@H](c3ccccc3)N2[C@@H](c2ccc(O)cc2)[C@]12C(=O)Nc1ccc(C#CC3(O)CCCCCC3)cc12 | 0.205 | 1.54 | 0.961 | -1.13 | -4.08 | -1.39 | -0.575 (inactive) | -0.808 | -0.184 | 0.995 (inactive) | -0.518 | -0.475 (inactive) | 0.522 (inactive) | -0.885 (inactive) | 0.738 (inactive) | -0.323 (inactive) | 0.249 (inactive) | -0.815 (inactive) | 0.159 | -0.102
CN1C(=O)C2C=CC(C(O)c3ccc(F)cc3)N(N3CCCCC3)C2C1=O (stereo not given) | -1.1 | -1.24 | -0.572 | -1.05 | 0.0924 | -1.43 | -0.487 (inactive) | 0.00989 | -0.118 | -0.707 (inactive) | -1.49 | 1.62 (inactive) | -1.78 (inactive) | -0.555 (inactive) | 1.41 (inactive) | 1.42 (inactive) | -1.02 (inactive) | -0.837 (inactive) | -1.79 | -0.0727
COc1cc(C(O)C2C=CC3C(=O)N(C)C(=O)C3N2NC(=O)OC(C)(C)C)cc(OC)c1OC (stereo not given) | -1.58 | -0.785 | -0.884 | -2.19 | -0.907 | -1.66 | -0.321 (inactive) | -0.872 | 0.415 | -0.679 (inactive) | -1.22 | 1.74 (inactive) | -0.976 (inactive) | 0.0277 (inactive) | 0.847 (inactive) | 0.796 (inactive) | -1.01 (inactive) | -0.503 (inactive) | -1.24 | 0.085
COC(=O)[C@@]1(Cc2ccc(F)cc2)[C@H]2c3cc(C(=O)N(C)C)n(CCSCCO)c3C[C@H]2CN1C(=O)c1ccccc1 | -0.716 | -0.352 | 0.665 | -0.684 | -1.08 | -0.572 | -0.682 (inactive) | -0.0796 | 0.172 | -0.0793 (inactive) | -0.234 | -0.0857 (inactive) | -0.42 (inactive) | -0.467 (inactive) | 0.399 (inactive) | 0.0891 (inactive) | -0.514 (inactive) | -0.32 (inactive) | -0.107 | -0.234
C=C(COC)C(=O)CC[C@H](OC(=O)c1ccccc1-c1ccccc1C(=O)O)c1ccc(CO)o1 | -0.643 | -0.398 | -0.985 | 0.232 | -0.0416 | -1.01 | -0.345 (inactive) | 0.12 | 0.433 | -0.256 (inactive) | -0.45 | 0.624 (inactive) | -0.176 (inactive) | -1.39 (inactive) | 1.85 (inactive) | 0.89 (inactive) | -0.573 (inactive) | -0.399 (inactive) | -0.178 | 0.0402
CC(C)CNC(=O)[C@@]1(c2ccc([N+](=O)[O-])cc2)CC(=O)N(C(C)C)[C@@H]1c1ccc(CO)cc1 | 0.264 | -0.0455 | 0.0153 | -1.07 | 0.399 | 0.621 | -0.167 (inactive) | 0.604 | -0.131 | 0.591 (inactive) | -0.0273 | -0.78 (inactive) | 1.23 (inactive) | 1.14 (inactive) | -0.301 (inactive) | -0.738 (inactive) | 0.474 (inactive) | 1.53 (inactive) | 1.37 | -0.13
